High-throughput results: PubChem BioAssay, National Center for Advancing Translational Sciences (NCATS)
ALOX12 inh: inhibitors of human 12S-lipoxygenase ALOX12. Potency, µM (top dose mostly 108 µM), without a hit: top-dose activity change, negative = inhibition, most hits filed as inhibitors. actives 1.1% (n = 580,000). purified 12hLO, xylenol orange hydroperoxide absorbance; note: % is set by controls: 0 for no effect and ±100 for the full control effect
Target sequence (P18054 whole entry, looked up): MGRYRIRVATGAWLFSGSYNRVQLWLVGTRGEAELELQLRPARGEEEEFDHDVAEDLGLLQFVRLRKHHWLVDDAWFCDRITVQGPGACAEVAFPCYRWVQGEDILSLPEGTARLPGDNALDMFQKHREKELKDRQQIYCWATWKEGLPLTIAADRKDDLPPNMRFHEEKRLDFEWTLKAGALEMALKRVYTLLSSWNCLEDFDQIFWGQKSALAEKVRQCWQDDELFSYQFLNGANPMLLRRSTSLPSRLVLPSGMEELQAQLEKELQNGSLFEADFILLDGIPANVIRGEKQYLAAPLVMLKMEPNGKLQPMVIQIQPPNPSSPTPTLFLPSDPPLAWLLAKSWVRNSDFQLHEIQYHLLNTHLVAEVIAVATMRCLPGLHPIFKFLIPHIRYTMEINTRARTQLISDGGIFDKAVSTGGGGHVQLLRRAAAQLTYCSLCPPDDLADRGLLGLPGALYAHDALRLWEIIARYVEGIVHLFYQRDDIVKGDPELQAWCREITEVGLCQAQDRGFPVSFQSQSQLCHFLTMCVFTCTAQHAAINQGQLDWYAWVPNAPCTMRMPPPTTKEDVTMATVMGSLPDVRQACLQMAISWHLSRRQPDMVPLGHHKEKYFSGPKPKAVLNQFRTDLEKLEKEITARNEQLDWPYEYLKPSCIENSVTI
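Hydroperoxide product was detected by ferrous iron/xylenol orange as the 573 to 405 nm absorbance ratio. Arachidonic acid at 40 uM (final) was turned over for 30 min at room temperature by 150 nM human 12hLO, pH 7.0 Hepes buffer, after 15 min compound preincubation.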
PTHR1 agonist: activates the human parathyroid hormone receptor PTHR1; Potency, µM (top dose mostly 115 µM), inactives show at the top dose activation, usual class: activators; AID 743266; Q03431; HEK293 GP2 PTHR1 cells, GloSensor cAMP luminescence, 1 h; actives 0.075% (n = 410,000); note: nearly all actives have a fitted effect of over 55% in size
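HEK-293-derived GP2 cells expressing PTHR1 and a GloSensor cAMP reporter, 3,000/well, plated overnight, given luciferin plus IBMX (each 0.5 mM as added) for 1 h at 37 °C, then compound for 1 h at 37 °C. Luminescence was read after 15 min at room temperature.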
GLP1R inv ag: GLP-1 receptor (human) inverse agonism; P43220; HEK293 GLP-1R CRE-luciferase, luminescence, 24 h; GLP-1R form is constitutively active; Potency, µM (highest dose often 38.3 µM), without a hit: at the top dose activity change, negative = inhibition, most hits filed as inhibitors; actives 1.6% (n = 410,000); note: % is set by controls: 0 for no effect and ±100 for the full control effect; nearly all actives have a fitted effect of over 55% in size
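Cells are plated, allowed 12 hours at 37 deg C, then treated with compounds for 24 hr before luciferase detection reagent is added and luminescence is read after 12 min at room temperature. The HEK293 line carries constitutively active GLP-1R with a cAMP-responsive reporter.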
GLP-1R agonist: activates the human GLP-1 receptor; actives 0.007% (n = 380,000); Potency, µM (top dose mostly 45.6 µM), for the others: at the top dose activation, hits mostly activators; P43220; HEK293 GLP-1R CRE-luciferase, luminescence, 4-6 h; cells express a hypersensitive GLP-1R form; AID 624172; note: % of control where 0% means no effect
GLS inh: glutaminase GLS (human) inhibition | actives 0.21% (n = 410,000) | GLS enzymatic activity, qHTS titration | O94925 | Potency, µM (doses to about 45.5 µM), without a hit: at the top dose activity change, negative = inhibition, most hits filed as inhibitors; note: % is set by controls: 0 for no effect and ±100 for the full control effect
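Human kidney-isoform GLS in 45 mM KH2PO4 pH 8.2, 0.02% Tween-20, with compound, started with 1mM L-Glutamine (added stock). Glutamate oxidase/HRP/Amplex red coupled fluorescence read at start and after 30 min at RT.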
Glioma ERSR ind: inducers of ER stress response in human glioma cells | U87-MG GRP78 promoter luciferase reporter, 16 h | Potency, µM, for inactives: at the top dose activation, hits mostly activators | actives 0.02% (n = 420,000); note: series mostly up to about 76 µM; % of control where 0% means no effect; nearly all actives have a fitted effect of over 35% in size
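Stably transfected U87-MG glioma cells carrying a GRP78-based luciferase sensor; 16 h compound incubation. Luminescence end-point read 10 min after Bright-Glo addition at room temperature.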
Active calls of the source: *; i = inactive; ? = inconclusive; . = not tested or not shown; ! = not confirmed by another sample; [ ] = dose if it differs, or a comment. Only some compounds are listed: those with a hit (about 2.3% of all), similar ones and a draw of the others. Calls come from the whole dose curve; as a rule, active = well fitted curve in the direction sought with a large enough effect; inconclusive = small, poorly fitted or top-dose-only effect, or another doubt; inactive = no such curve, though single readings can be large; an effect the other way counts as inactive or inconclusive. Potency is the fitted concentration of half-maximal effect.

SMILES | ALOX12 inh | PTHR1 agonist | GLP1R inv ag | GLP-1R agonist | GLS inh | Glioma ERSR ind
O=c1c2cc(Cl)ccc2ncn1CC(O)COc1ccc(Br)cc1 (configuration not stated) | -89% | . | . | . | . | .
Cc1cccc(NC(=O)c2c([N+](=O)[O-])c(C(C)(C)C)nn2C)c1 | 24% | -8% | 5µM* | 0% | -12% | -4%
O=C(Nc1ccc2c(c1)CCC2)c1ccc2ccccc2c1 | -40% | . | . | . | . | .
Cc1cc(NC(=S)Nc2ccc(C)c(Cl)c2)n[nH]1 | 14µM* | -19% | ? | 12% | 0% | 1%
O=C(CSCc1ccc(Cl)cc1)Nc1ccc(O)cc1C(=O)O | 6.3µM* | i | 9% | -9% | -11% | -3%
Brc1ccc2ncnc(NCc3ccccc3)c2c1 | 0% | -9% | 1.4µM* | -23% | 3% | -5%
Cn1sc(NC(=O)c2ccccc2Cl)nc1=O | 45µM* | i | -3% | 4% | 3% | 0%
CCN(CC)c1ccc(N=C2C=CC(=O)C=C2NC(C)=O)cc1 | ? | -19% | -4% | 5% | 11µM* | 0%
CCN(Cc1ccccc1)S(=O)(=O)c1ccc(C(=O)N(CCCN(C)C)c2nc3ccc(F)cc3s2)cc1 | ? | -25% | 5.6µM* | -1% | -1% | -13%
N#Cc1ccc(C(=O)NCC(c2ccco2)N2CCCCC2)cc1 (configuration not stated) | 417% | i | -1% | -7% | 9% | -6%
Cc1ccccc1OCC(O)CNC1CCC(NCC(O)COc2ccccc2C)CC1 (configuration not stated) | ? | ? | 1.3µM* | -10% | -2% | -14%
Fc1cccc(NC(=S)Nc2cccc3ccccc23)c1 | ? | -9% | 18% | 4% | -5% | 4%
O=C(O)C(Cc1ccccc1)C(C(=O)O)c1ccccc1 (configuration not stated) | -24% | . | . | . | . | .
C=CCNc1nc(-c2cc3ccccc3o2)cs1 | 50µM* | -29% | ? | 0% | 7% | -7%
CC12CCC=CC1C(c1ccc(F)c(/C=C/c3ccccc3)c1)N(Cc1ccccc1)C2=O (configuration not stated) | . | . | . | . | . | -1%
COc1cc2c(cc1OC)C(c1cc(Br)ccc1F)N(C(=O)CCl)CC2 (configuration not stated) | 16µM* | -59% | ? | -6% | -2% | -13%
COc1ccc(/C=N\NC(=O)c2ccccc2Br)cc1COc1ccc(F)cc1 | -56% | -4% | 21% | -3% | -3% | -6%
CC(/C=N/n1c(-c2ccc(Cl)cc2)n[nH]c1=S)=C\c1ccco1 | 32µM* | i | 16% | 0% | -11% | -4%
CC(C)c1noc(COc2ccc(C(N)=O)cc2)n1 | -6% | . | . | . | . | .
CCOc1cc(CNc2ccc(O)cc2)cc(Cl)c1OCc1ccccc1 | 116% | -70% | 11% | . | 25% | 13µM*
COc1ccc(S(=O)(=O)N2CCCCCC2)cc1N(C)S(=O)(=O)c1ccc(Cl)cc1 | 1% | i | 10µM* | 7% | -1% | 0%
OC(CC#CCN1CCCCCC1)(c1ccccc1)c1ccc(-c2ccccc2)cc1 (configuration not stated) | 18µM* | . | . | . | . | .
COc1ccc([N+](=O)[O-])c2cccnc12 | 2% | . | . | . | . | .
Cc1ccc(Nc2nc3ccccc3c3nnc(C)n23)cc1Cl | -2% | ? | 15% | . | -9% | 0%
O=C(Nc1cnc(N2CCC(N3CCCCC3)CC2)c(C(=O)O)c1)c1ccc(Br)cc1 | 40µM* | -3% | 9% | . | ? | .
SMILES | ALOX12 inh | PTHR1 agonist | GLP1R inv ag | GLP-1R agonist | GLS inh | Glioma ERSR ind
COc1ccc(N2CCN(C(=O)CNC(=O)Cc3ccc(Cl)cc3)CC2)cc1 | 32µM* | -10% | ? | -3% | 29% | -6%
COc1ccc(C(C[N+](=O)[O-])c2c(C)cc3ccccn23)cc1 (configuration not stated) | ? | -47% | ? | 6% | 0% | 2%
O=C(CNc1cccc(S(=O)(=O)N2CCCC2)c1)Nc1ccc(C(F)(F)F)cc1 | ? | -37% | 10µM* | -4% | 8% | -4%
COc1ccc(/C=C/C(=O)c2ccc(C(=O)/C=C/c3ccc(OC)c(OC)c3)cc2)cc1OC | 0% | i | ? | 0% | -8% | -2%
Cc1cc(C(=O)CSc2nnc(-c3ccncc3)n2-c2ccc(F)cc2)c(C)n1C1CC1 | -20% | . | . | . | . | .
CSC1=N/C(=C\C=C\c2ccco2)C(=O)S1 | 3.2µM* | . | . | . | . | .
CCOC(=O)c1ccc(NC(=O)N2Cc3[nH]cnc3C[C@H]2c2nc(C(C)C)no2)cc1 | 43%[176 µM] | . | . | . | . | .
O=C(C(=O)N1CCN(S(=O)(=O)c2ccc(C(F)(F)F)cc2)CC1)c1cccc(C(F)(F)F)c1 | -4% | . | . | . | . | .
COc1cc(/C=N/O)cc(I)c1OCC(=O)Nc1ccc(C)cc1 | -27% | . | . | . | . | .
Cc1cc(NS(=O)(=O)c2ccc(NC(=S)NC(=O)c3ccc(Br)cc3)cc2)no1 | 10µM* | i | 0% | -3% | 37% | -2%
CCn1ccnc1CN(C)Cc1cn[nH]c1-c1ccc(OC)c(F)c1 | 7% | i | 10µM* | -3% | 2% | -3%
CCOC(=O)c1cc(-c2ccco2)nn1-c1ccc(C)cc1 | ? | -27% | -6%[7.66 µM] | 12% | -10% | 0%
CCc1ccc2oc(-c3ccc(OC)cc3)cc(=Nc3c(C)n(C)n(-c4ccccc4)c3=O)c2c1 | ? | -95% | 10µM* | -4% | 20% | -12%
Cc1c(NC(=O)c2ccc(-c3ccccc3)cc2)cccc1C(=O)O | -18% | i | 3.2µM* | -4% | -3% | -16%
Cc1csc(N/N=C/c2ccccc2F)n1 | -4% | -24% | 12% | 15% | -1% | 4%
Cc1cccc(Cn2c(CN3CCOCC3)nc3c2c(=O)[nH]c(=O)n3C)c1 | 14% | . | . | . | . | .
CCC(C)NC(=O)CSC1=Nc2ccccc2C2=NC(c3ccccc3)C(=O)N12 (configuration not stated) | ? | -26%[57.5 µM] | 8% | 1% | 13µM* | -3%
Cc1sc2nc(CN3CCOCC3)nc(Sc3nnnn3C3CCCC3)c2c1C | -9% | . | . | . | . | .
O=C(O)CN1C(=O)/C(=C\c2cccc(OCc3ccc(Cl)cc3)c2)SC1=S | ? | -35% | -12% | -6% | 16% | -1%
CNc1n[nH]c(=S)s1 | 22µM* | ? | 2% | -5% | 14µM* | -2%
CCN(CC)c1nc2c(c(=O)n(Cc3ccccc3)c(=O)n2C)n1Cc1ccccc1 | 14% | . | . | . | . | .
O=C(/C=C/c1ccco1)OCc1nnc(-c2ccc(Cl)cc2)o1 | 45µM* | -17% | 21% | 2% | -5% | 3%
CCn1c(=O)n(CC)c2cc(Sc3ccccc3)c(NC(=O)c3ccccc3OC)cc21 | -3% | . | . | . | . | .
